According to PubChem BioAssay AID1159580 (chemical genetic matrix, 2015):
“And” between values parts separate entries of the source, which are not always exact repeats. Equal entries are not always repeated. Out of some 5,500 compounds screened, about 2,000 (36%) were called active. Not shown: some 18% with an inconclusive outcome. Rule as the data show it: active = normalized growth mostly below about 0.91 (no sharp cut-off); inconclusive = no clear call, values can overlap the other calls; inactive = mostly above about 0.92. This is one part of the list.

Experiment: chemical genetic growth profiling, strain panel (AID 1159580);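 also: tested at 20 µM; growth read once vehicle control cultures reached saturation at 30 °C; 1 = growth at the plate median or of vehicle wells; lower values mean less growth of the strain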
Settings: S. cerevisiae deletion strains, growth OD

Measured: normalized growth

COC(=O)C(O)c1ccccc1 (stereo unspecified)
inactive: locus YAL021C, strain ccr4, stronger effect = lower value 1.02 | locus YAL026C, strain drs2, stronger effect = lower value 1.01 | locus YAL030W, strain snc1, stronger effect = lower value 0.984 | locus YBL061C, strain skt5, stronger effect = lower value 0.996 | locus YBR009C, strain hhf1, stronger effect = lower value 1.01 | locus YBR021W, strain FUR4, stronger effect = lower value 1.06 | locus YBR023C, strain chs3, stronger effect = lower value 1.01 | locus YBR171W, strain sec66, stronger effect = lower value 0.99 | locus YBR229C, strain ROT2, stronger effect = lower value 0.999 | locus YBR231C, strain swc5, stronger effect = lower value 0.961 | locus YBR279W, strain paf1, stronger effect = lower value 0.999 | locus YCL011C, strain gbp2, stronger effect = lower value 1.02 | locus YCL016C, strain dcc1, stronger effect = lower value 1.02 | locus YCL029C, strain bik1, stronger effect = lower value 0.982 | locus YCL069W, strain vba3, stronger effect = lower value 1 | locus YCR088W, strain abp1, stronger effect = lower value 0.99 | locus YDL005C, strain med2, stronger effect = lower value 0.984 | locus YDL035C, strain GPR1, stronger effect = lower value 1.05 | locus YDL040C, strain nat1, stronger effect = lower value 0.991 | locus YDL074C, strain BRE1, stronger effect = lower value 1.05 | locus YDL101C, strain DUN1, stronger effect = lower value 0.977 | locus YDL134C, strain PPH21, stronger effect = lower value 0.964 | locus YDL185W, strain tfp1, stronger effect = lower value 0.949 | locus YDL192W, strain arf1, stronger effect = lower value 1.01 | locus YDR001C, strain nth1, stronger effect = lower value 0.99 | locus YDR069C, strain doa4, stronger effect = lower value 0.996 | locus YDR101C, strain arx1, stronger effect = lower value 1.05 | locus YDR137W, strain rgp1, stronger effect = lower value 1.01 | locus YDR159W, strain sac3, stronger effect = lower value 0.973 | locus YDR162C, strain NBP2, stronger effect = lower value 0.975 | locus YDR195W, strain ref2 0.909 | locus YDR297W, strain sur2, stronger effect = lower value 0.992 | locus YDR318W, strain mcm21, stronger effect = lower value 0.985 | locus YDR334W, strain swr1, stronger effect = lower value 0.98 | locus YDR335W, strain msn5, stronger effect = lower value 1.01 | locus YDR388W, stronger effect = lower value 0.973 | locus YDR392W, strain spt3, stronger effect = lower value 1.02 | locus YDR502C, strain sam2, stronger effect = lower value 0.969 | locus YEL003W, strain gim4, stronger effect = lower value 0.99 | locus YEL037C, strain rad23, stronger effect = lower value 0.992 | locus YEL061C, strain CIN8 (second series), stronger effect = lower value 0.983 | locus YEL061C, strain CIN8, stronger effect = lower value 0.991 | locus YER015W, strain faa2, stronger effect = lower value 1.01 | locus YER016W, strain bim1, stronger effect = lower value 0.993 | locus YER110C, stronger effect = lower value 0.984 | locus YER111C, strain swi4, stronger effect = lower value 0.981 | locus YER155C, strain BEM2 (second series), stronger effect = lower value 0.978 | locus YER155C, strain BEM2, stronger effect = lower value 0.988 | locus YER167W, strain BCK2, stronger effect = lower value 1.01 | locus YFR010W, strain ubp6, stronger effect = lower value 0.974 | locus YGL078C, strain dbp3, stronger effect = lower value 0.974 | locus YGL086W, strain mad1, stronger effect = lower value 0.996 | locus YGL167C, strain pmr1, stronger effect = lower value 0.995 | locus YGL173C, strain kem1, stronger effect = lower value 0.981 | locus YGL227W, strain vid30, stronger effect = lower value 1 | locus YGL240W, strain doc1, stronger effect = lower value 0.99 | locus YGL248W, strain PDE1, stronger effect = lower value 0.983 | locus YGL253W, strain hxk2, stronger effect = lower value 0.983 | locus YGR078C, strain PAC10, stronger effect = lower value 0.974 | locus YGR135W, strain pre9, stronger effect = lower value 0.941 | locus YGR229C, strain SMI1, stronger effect = lower value 0.961 | locus YGR252W, strain gcn5, stronger effect = lower value 1.02 | locus YHR013C, strain ard1, stronger effect = lower value 1 | locus YHR027C, strain rpn1, stronger effect = lower value 0.986 | locus YHR030C, strain SLT2, stronger effect = lower value 1.02 | locus YHR079C, strain IRE1 (second series), stronger effect = lower value 0.971 | locus YHR079C, strain IRE1, stronger effect = lower value 0.996 | locus YHR094C, strain hxt1, stronger effect = lower value 0.983 | locus YHR129C, strain ARP1, stronger effect = lower value 0.993 | locus YHR142W, strain chs7, stronger effect = lower value 1.02 | locus YHR200W, strain rpn10, stronger effect = lower value 0.963 | locus YIL066C, strain RNR3, stronger effect = lower value 1.02 | locus YIL073C, strain SPO22, stronger effect = lower value 0.977 | locus YIL125W, strain kgd1, stronger effect = lower value 1 | locus YIR030C, strain dcg1, stronger effect = lower value 0.975 | locus YJL092W, strain hpr5, stronger effect = lower value 0.991 | locus YJL095W, strain BCK1 (second series), stronger effect = lower value 0.985 | locus YJL095W, strain BCK1, stronger effect = lower value 0.963 and 1.01 | locus YJL115W, strain asf1, stronger effect = lower value 0.981 | locus YJL129C, strain trk1, stronger effect = lower value 0.992 | locus YJL134W, strain LCB3, stronger effect = lower value 0.992 | locus YJL154C, strain vps35, stronger effect = lower value 0.986 | locus YJL164C, strain tpk1, stronger effect = lower value 1.03 | locus YJL166W, strain qcr8, stronger effect = lower value 1.04 | locus YJL168C, strain set2, stronger effect = lower value 0.976 | locus YJL187C, strain SWE1 (second series), stronger effect = lower value 0.98 | locus YJL187C, strain SWE1, stronger effect = lower value 0.997 | locus YJR043C, strain POL32, stronger effect = lower value 1.09 | locus YJR066W, strain TOR1, stronger effect = lower value 0.939 | locus YKL009W, strain mrt4, stronger effect = lower value 1.05 | locus YKL068W, stronger effect = lower value 0.982 | locus YKL085W, strain MDH1 (second series), stronger effect = lower value 0.976 | locus YKL085W, strain MDH1, stronger effect = lower value 0.976 | locus YKL160W, strain elf1, stronger effect = lower value 1.04 | locus YKL190W, strain CNB1, stronger effect = lower value 0.975 | locus YKR001C, strain vps1, stronger effect = lower value 1.02 | locus YKR026C, strain gcn3, stronger effect = lower value 0.981 | locus YKR091W, strain srl3, stronger effect = lower value 0.993 | locus YLL001W, strain dnm1, stronger effect = lower value 0.985 | locus YLL026W, stronger effect = lower value 0.991 | locus YLL041C, strain sdh2, stronger effect = lower value 1.02 | locus YLR027C, strain aat2, stronger effect = lower value 1.02 | locus YLR039C, strain RIC1, stronger effect = lower value 1 | locus YLR058C, strain SHM2, stronger effect = lower value 1.01 | locus YLR102C, strain apc9, stronger effect = lower value 0.981 | locus YLR113W, strain HOG1, stronger effect = lower value 0.983 | locus YLR221C, strain rsa3, stronger effect = lower value 0.999 | locus YLR258W, strain gsy2, stronger effect = lower value 1.02 | locus YLR262C, strain YPT6 (second series), stronger effect = lower value 1.05 | locus YLR268W, strain sec22, stronger effect = lower value 1.03 | locus YLR320W, strain mms22, stronger effect = lower value 0.999 | locus YLR342W, strain FKS1, stronger effect = lower value 1 | locus YLR357W, strain rsc2, stronger effect = lower value 0.983 | locus YLR370C, strain arc18, stronger effect = lower value 0.994 | locus YLR371W, strain rom2, stronger effect = lower value 0.983 | locus YLR384C, strain iki3, stronger effect = lower value 0.98 | locus YLR418C, strain cdc73, stronger effect = lower value 0.953 | locus YML016C, strain PPZ1, stronger effect = lower value 0.977 | locus YML032C, strain rad52, stronger effect = lower value 1.01 | locus YML120C, strain ndi1, stronger effect = lower value 1.01 | locus YML124C, strain tub3, stronger effect = lower value 0.988 | locus YMR058W, strain fet3, stronger effect = lower value 1 | locus YMR078C, strain ctf18, stronger effect = lower value 0.974 | locus YMR125W, strain sto1, stronger effect = lower value 0.998 | locus YMR129W, stronger effect = lower value 0.995 | locus YMR205C, strain PFK2, stronger effect = lower value 1.02 | locus YMR223W, strain ubp8, stronger effect = lower value 0.975 | locus YMR231W, strain pep5, stronger effect = lower value 0.977 | locus YMR307W, strain GAS1, stronger effect = lower value 1.22 | locus YNL067W, strain RPL9B, stronger effect = lower value 0.965 | locus YNL071W, strain lat1, stronger effect = lower value 1.01 | locus YNL153C, strain GIM3, stronger effect = lower value 0.964 | locus YNL183C, strain NPR1, stronger effect = lower value 0.946 | locus YNL209W, strain ssb2, stronger effect = lower value 1.01 | locus YNL233W, strain BNI4, stronger effect = lower value 0.993 | locus YNL248C, strain rpa49, stronger effect = lower value 0.983 | locus YNL250W, strain rad50, stronger effect = lower value 0.943 | locus YNL271C, strain bni1, stronger effect = lower value 0.968 | locus YNL298W, strain CLA4, stronger effect = lower value 0.989 | locus YNL307C, strain MCK1, stronger effect = lower value 0.985 | locus YNL322C, strain KRE1 (second series), stronger effect = lower value 0.992 | locus YNR049C, strain mso1, stronger effect = lower value 0.993 | locus YNR052C, strain pop2, stronger effect = lower value 0.975 | locus YOL012C, strain htz1 0.732 | locus YOL147C, strain pex11, stronger effect = lower value 0.986 | locus YOR001W, strain rrp6, stronger effect = lower value 0.964 | locus YOR061W, strain CKA2, stronger effect = lower value 1.02 | locus YOR069W, strain VPS5, stronger effect = lower value 0.992 | locus YOR070C, strain gyp1, stronger effect = lower value 1.01 | locus YOR080W, strain dia2, stronger effect = lower value 0.98 | locus YOR083W, strain WHI5, stronger effect = lower value 1.05 | locus YOR106W, strain vam3, stronger effect = lower value 1.02 | locus YOR136W, strain idh2, stronger effect = lower value 0.989 | locus YOR144C, strain elg1, stronger effect = lower value 0.998 | locus YOR184W, strain ser1, stronger effect = lower value 1.09 | locus YOR231W, strain MKK1, stronger effect = lower value 1.01 | locus YOR265W, strain rbl2, stronger effect = lower value 0.998 | locus YOR270C, strain vph1, stronger effect = lower value 1.01 | locus YOR290C, strain snf2, stronger effect = lower value 1.06 | locus YOR316C, strain cot1, stronger effect = lower value 0.966 | locus YPL051W, strain arl3, stronger effect = lower value 0.979 | locus YPL078C, strain atp4, stronger effect = lower value 1.04 | locus YPL106C, strain sse1, stronger effect = lower value 0.997 | locus YPL240C, strain hsp82, stronger effect = lower value 0.993 | locus YPL241C, strain CIN2, stronger effect = lower value 0.986 | locus YPL256C, strain CLN2, stronger effect = lower value 0.978 | locus YPR119W, strain clb2, stronger effect = lower value 0.952 | locus YPR141C, strain kar3, stronger effect = lower value 0.961 | locus YPR163C, strain tif3, stronger effect = lower value 0.983 | locus YPR167C, strain met16, stronger effect = lower value 0.979 | strain wtn01, stronger effect = lower value 1.01
